Assay outcomes: PubChem BioAssay, The Scripps Research Institute Molecular Screening Center
TTR transcr act = activators of transthyretin transcription; SH-SY5Y TTR promoter Gaussia luciferase, luminescence; 100% = recombinant luciferase protein wells; activation, % at 16.7 µM; 92,000 tested, 1.3% active;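 active = activation above the mean of all tested compounds plus 3 SD, cut at about 9.5% in these data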;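 note: cells exposed to compounds for one day before reading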
HuH7 TTR inh = counter-screen for TTR activators: TTR transcription inhibitors in HuH7 cells; inhibition, % at 16.7 µM; HuH7 TTR promoter-Gaussia luciferase reporter, luminescence; shares compounds with TTR transcr act; 1,100 tested, 4% active;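 active = average inhibition above the solvent-only control wells' mean plus 3 SD, cut at about 15% in these data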;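 note: inhibitors lower well luminescence so higher value means more inhibition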
TTR up confirm = human TTR transcription activation, confirmation. activation, % at 16.7 µM. SHSY5Y TTR promoter Gaussia luciferase, luminescence; 100% = purified Lucia enzyme wells, no cells. 1,100 tested, under 10 active. shares compounds with TTR transcr act;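 active = mean activation above a set limit taken from the earlier primary screen, cut at about 11% in these data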
Numbers stand for hits; . = inactive. The entries come from a sample that favours hits as a whole.

SMILES | TTR transcr act | others
C[C@H](O)Cc1cn(-c2cc3cc(C#Cc4ccsc4)ccc3oc2=O)nn1 | .
O=C(NC1CCN(Cc2ccccc2)CC1)c1ccccc1OCc1ccccc1 | .
Cc1ccc(N2CC(C(=O)OCC(=O)Nc3c(C)cccc3C)CC2=O)cc1 (stereo not given) | .
O=C(NCCCN1CCOCC1)c1ccc(NS(=O)(=O)c2cccc([N+](=O)[O-])c2)cc1 | .
COc1ccc(OC)c(NC(=O)C2CCC(CNc3c(N4CCC(C)CC4)c(=O)c3=O)CC2)c1 (stereo not given) | 15 | HuH7 TTR inh=.;TTR up confirm=.
CCOC(=O)COc1ccc2c3c(c(=O)oc2c1C)CCC3 | .
CC(NC(=O)C1CCC1)c1ccc(Br)cc1 (stereo not given) | 22.3 | HuH7 TTR inh=.;TTR up confirm=.
CCOC(=O)c1ccc(N=Nc2c(C)[nH]n(-c3ccccc3)c2=O)cc1 | .
CCCN1CCC(=O)N(CCO)CC1 | .
Cc1cccc(N2CCN(S(=O)(=O)c3ccc4c(c3)OCCO4)CC2)c1C | .
Cc1cc(C)cc(Oc2nc(-c3ccccc3)cc(C)c2S(C)(=O)=O)c1 | .
CC(C)(C)[C@@H]1CCC(=O)N(CC[C@H](N=[N+]=[N-])c2ccccc2)CC1 | .
CCN1C(=O)[C@@H]2[C@@H](c3ccc(-c4ccc(C(C)=O)cc4)cc3)N3CCCC[C@@]3(C(=O)OC)[C@@H]2C1=O | 12 | HuH7 TTR inh=.;TTR up confirm=.
CC(C)=CCN1CCN(Cc2ccoc2)CC1CCO (stereo not given) | .
C/C(=N\Nc1ncc(Br)cn1)c1cccc([N+](=O)[O-])c1 | 14 | HuH7 TTR inh=21;TTR up confirm=.
Cc1cc(NC(=O)CSc2n[nH]c(-c3cccs3)n2)no1 | .
COC(=O)[C@]12C[C@H](CC(=O)N3CCSCC3)C(=O)N(CCc3ccc(OC)c(OC)c3)C1=C[C@H](C(C)C)O[C@@H]2C1CC1 | .
O=c1cc(N2CCN(c3cccc(Cl)c3Cl)CC2)[nH]c(=O)n1C1CCCCC1 | .
C=CCCC1CN(Cc2ccc(OC)cc2)S(=O)(=O)c2c(Oc3ccc(C(C)C)cc3)cccc2O1 (stereo not given) | .
COc1ccc(S(=O)(=O)N2CCCOC2CNC(=O)C(=O)NCc2ccco2)cc1 (stereo not given) | .
COC(=O)[C@H](CCSC)NC(=O)NCCc1ccc(F)cc1 | .
CCOc1ccccc1OCCCC(=O)Nc1ccc(Cl)c(S(=O)(=O)N2CCOCC2)c1 | .
COc1ccc(CN(C)C(=O)c2ccc(OCC(=O)N3CCOCC3)c(OC)c2)cc1 | .
CCCCc1ccc(NC(=S)N2CCN(C)CC2)cc1 | .
NC(=O)N/N=C/c1cn(CC(=O)Nc2ccc(F)cc2)c2ccccc12 | .
SMILES | TTR transcr act | others
COCCCNC(=O)C[C@@H]1C[C@@]2(C(=O)OC)CCCCC=C2N(CCc2ccc(OC)c(OC)c2)C1=O | 36 | HuH7 TTR inh=.;TTR up confirm=.
C=CCNCCCCOc1ccc(OCc2ccccc2)cc1 | .
COc1ccc(NC(=S)NNc2ccc(C(=O)O)cc2)cc1 | .
CC(=NNC(=O)COc1cccc(C)c1)c1cccnc1 | .
CC1=C(C(=O)N2CCCCCC2)CC(CC(=O)NCCCN(C)C)C(=O)N1Cc1ccccc1 (stereo not given) | .
COc1ccc(S(=O)(=O)N2CCOC2CNC(=O)C(=O)NCc2ccccc2OC)cc1 (stereo not given) | .
COc1ccc(NS(=O)(=O)c2cccc(C(=O)O)c2)cc1 | .
CC(OC(=O)c1ccc([N+](=O)[O-])s1)C(=O)NC1CCCCC1C (stereo not given) | .
O=C(Oc1cccc2ccccc12)c1ccccc1 | .
CC(=O)N(C)c1ccc(N=Nc2c(C)[nH]n(C(N)=S)c2=O)cc1 | .
O=C1[C@H]2[C@@H](c3ccc(Cl)cc3)N3C(=O)N(c4cccc(Cl)c4)C(=O)[C@@]3(Cc3ccccc3)[C@H]2C(=O)N1C1CCCCC1 | 15.7 | HuH7 TTR inh=.;TTR up confirm=.
Cc1sc2ncnc(Nc3ccccc3)c2c1C | 15.1 | HuH7 TTR inh=.;TTR up confirm=.
Cc1scc(C(=O)O)c1-c1c(C(=O)O)csc1C | .
O=C1C2C3C=CC(C3)C2C(=O)N1c1ccc(-c2nc(-c3ccccc3)nc3ccccc23)cc1 (stereo not given) | .
O=C(CNc1cc(S(=O)(=O)N2CCOCC2)ccc1N1CCCC1)Nc1ccc(Cl)cc1F | .
CCOC(=O)c1ccc(NC(=S)N2CCN(C)CC2)cc1 | .
COc1cccc(/C=C2\CC(C)Cc3c2nc2ccccc2c3C(=O)O)c1OC (stereo not given) | .
CC(C)N1CCC1(C)C(=O)Nc1ccccc1OC(F)F (stereo not given) | .
CCn1c(=O)c(C)nn2c3ccccc3nc12 | .
O=C1C=C(c2ccccc2)CO1 | .
OCc1c(Cl)nc2ccccn12 | .
Cc1ccc(CN2CCCCC(NC(=O)Nc3cccc(F)c3)C2=O)cc1 (stereo not given) | .
O=S(=O)(NCCNc1nccc(C(F)(F)F)n1)c1ccccc1 | 9.8 | HuH7 TTR inh=.;TTR up confirm=.
CCC1(CC)C(=O)N=C2c3ccccc3C(=O)N21 | 48 | HuH7 TTR inh=.;TTR up confirm=.
COCCN(CC(=O)Nc1cccc(C)c1C)C(=O)c1ccc(S(=O)(=O)N2CCOCC2)cc1 | 9.8 | HuH7 TTR inh=.;TTR up confirm=.
SMILES | TTR transcr act | others
COc1cc(NS(=O)(=O)c2ccc(NC(=S)NC(C)=O)cc2)nc(OC)n1 | 17 | HuH7 TTR inh=.;TTR up confirm=.
CC1(C(=O)NC2CCCCCC2)CCN1C(=O)Cc1ccc(-c2ccccc2)cc1 (stereo not given) | .
CCOC(=O)C1(Cc2ccccc2)CCN(Cc2cn[nH]c2-c2ccccc2)CC1 | .
CC(=O)N/C(=N\c1nc(C)cc(C)n1)Nc1ccc2ccccc2c1 | .
Cc1ccc(OCc2cc(C(=O)N3CCCC3)no2)cn1 | .
Cc1ccccc1CN1CCCCC(NC(=O)c2ccc3ccccc3c2)C1=O (stereo not given) | .
COc1ccc(-c2cc(C(F)(F)F)n3nc(C)cc3n2)cc1 | 14 | HuH7 TTR inh=.;TTR up confirm=.
CCN1C(=O)[C@@H]2[C@@H](c3ccc(-c4ccc5c(c4)OCO5)cc3)N3CCCC[C@@]3(C(=O)OC)[C@@H]2C1=O | .
C/C=C/C=C\C(=O)Nc1cccc(C2=NOC3(C2)C[C@@H](C(N)=O)N(C(=O)/C(C)=C/C)C3)c1 (stereo not given in full) | .
COc1cccc(C(=O)n2ccc3ccc(-c4ccc5ccn(Cc6ccccc6)c5c4)cc32)c1 | .
C=CCCC[C@H]1OC(=O)[C@H](C)NC(=O)[C@H](C(C)C)NC(=O)[C@@H]2CCCN2C(=O)[C@H](Cc2ccccc2)OC(=O)[C@@H](C(C)C)N(C)C(=O)[C@H](C(C)C)NC(=O)C1(C)C | .
CC(=O)NC1(C(F)(F)F)C(=O)N(Cc2ccccc2)C2=C1C(=O)CC(C)(C)C2 (stereo not given) | .
